Records with an inconclusive call do not appear. A call without a number means that no potency is given here. Active and inactive are the calls of the source. Unless noted, the call rests on the fitted dose curve; in most records, active means well fitted curve in the direction sought with a large enough effect in the repeat runs; inconclusive means weak or mixed curves; inactive means no such curve, though single readings can be large; an effect the other way counts as inactive or inconclusive.
What was measured:
[1] = qHTS assay to identify small molecule antagonists of the estrogen receptor alpha (ER-alpha) signaling pathway using the BG1 cell line in the presence of 0.1 nM 17-beta-estradiol - cell viability counter screen (AID 1259241); further: nearly all actives have a fitted effect of over 40% in size
In short: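 The cell line endogenously expresses full-length ER-alpha and carries four EREs driving luciferase. Cells are cultured 5 days hormone-free, treated 22 hr with compounds and 0.1 nM estradiol, then viability is read by fluorescence.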

[2] = qHTS assay to identify small molecule antagonists of the androgen receptor (AR) signaling pathway using the MDA cell line in the presence of 0.5 nM R1881 - cell viability counter screen (AID 1259242); further: nearly all actives have a fitted effect of over 45% in size
In short: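 MDA-kb2 cells (MMTV-luciferase, AR/GR responsive) were treated with compounds plus 0.5 nM R1881 (final) for 16 hr at 37C, 0% CO2. Viability was then read in the same wells as live-cell protease fluorescence (CellTiter-Fluor, 30 min).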

[3] = qHTS assay to identify small molecule phospholipidosis (PLD) inducers (AID 1259344; active means well fitted curve in the direction sought with a large enough effect; an effect the other way counts as inactive or inconclusive)
In short: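 Fluorescent phospholipid staining (LipidTOX Red) measured by automated microscopy in fixed HepG2 cells after 24 h treatment; nuclei counterstained with Hoechst 33342; amiodarone as reference inducer.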

[4] = qHTS assay to identify small molecule HDAC inhibitors - cell viability counter screen (AID 1259365); further: series mostly up to about 92 µM; nearly all actives have a fitted effect of over 50% in size
In short: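 Viability readout: CellTiter-Glo luminescence. Wild-type HCT-116 cells, 2hr compound treatment following overnight attachment at 37 C.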

[5] = qHTS assay to identify small molecule agonists of the sonic hedgehog signaling (Shh) pathway - cell viability counter screen (AID 1259366); further: nearly all actives have a fitted effect of over 50% in size
In short: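 Viability measured fluorometrically (CellTiter-Fluor, 1hr, 37C) in 3T3 Gli1-Luc reporter cells after 23hr compound exposure within a 24hr incubation at 37C/5% CO2.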

[6] = qHTS assay to identify small molecule antagonists of the sonic hedgehog signaling (Shh) pathway - cell viability counter screen (AID 1259367); further: nearly all actives have a fitted effect of over 55% in size
In short: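 Using CellTiter-Fluor, viability of Gli1-Luc reporter 3T3 cells is read by fluorescence in the wells used for the Shh luciferase assay. Treatment lasts 23 hr with conditioned medium, then reagent 1 hr at 37C.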

[7] = qHTS assay to identify small molecule agonists of the sonic hedgehog signaling (Shh) pathway (AID 1259368; calls by dose curve;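 further: NIH/3T3-derived 3T3Gli1-Luc cells carrying a stable Gli1-driven firefly luciferase reporter; series mostly up to about 92 µM; nearly all actives have a fitted effect of over 15% in size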)
In short: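 NIH/3T3-derived 3T3Gli1-Luc cells with stably integrated Gli1-driven firefly luciferase, 2,000 cells/well, compounds added after 4 hr. Incubated 24 hr at 37C, 5% CO2; luminescence read after 30 min with luciferase reagent at room temperature.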

[8] = qHTS assay to identify small molecule antagonists of the estrogen receptor beta (ER-beta) signaling pathway - cell viability counter screen (AID 1259382);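 further: HEK293T cells carrying ER-beta-UAS-bla reporter stimulated with estradiol; series mostly up to about 92 µM; nearly all actives have a fitted effect of over 55% in size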
In short: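 ER-beta-UAS-bla HEK293T cells in 2% charcoal-stripped FBS medium, treated with compound plus 1 nM 17-beta-estradiol for 16 h at 37C. Viability read by CellTiter-Glo luminescence after 30 min at room temperature in the same wells.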

[9] = qHTS assay to identify small molecule agonists or antagonists of the thyroid stimulating hormone receptor (TSHR) signaling pathway - wild type cell line counter screen (AID 1259384; calls by dose curve)
In short: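 Counter screen in untransfected Hek293: compounds (15-point titration, triplicate) plus phosphodiesterase inhibitor Ro20-1724 added after 18 h plating; 30 min RT. Intracellular cAMP via competitive d2/cryptate immunoassay, 1 h incubation.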

[10] = target: Thyrotropin receptor (Homo sapiens) (UniProt P16473); assay: qHTS assay to identify small molecule antagonists of the thyroid stimulating hormone receptor (TSHR) signaling pathway (AID 1259385; calls by dose curve; further: nearly all actives have a fitted effect of over 20% in size)
In short: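 Antagonist mode: compound-treated TSHR-expressing HEK293 cells were stimulated with 1.5 ng/mL TSH (final) in presence of Ro20-1724 for 30 min at RT. HTRF cAMP detection after 1 h; each compound tested at 15 concentrations, triplicate.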

[11] = qHTS assay to identify small molecule HDAC inhibitors (AID 1259364); further: nearly all actives have a fitted effect of over 45% in size; further: potency means the concentration at half of the fitted maximal effect
In short: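 Wild-type HCT-116 cells, plated overnight at 37 C, exposed to compounds 2 hr at 37 C; luminogenic HDAC-Glo substrate then added 30 min at room temperature. Luminescence reports relative endogenous class I/II HDAC activity.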

[12] = qHTS assay to identify small molecule antagonists of the sonic hedgehog signaling (Shh) pathway (AID 1259369; calls by dose curve; further: nearly all actives have a fitted effect of over 45% in size; further: potency means the concentration at half of the fitted maximal effect)
In short: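 NIH/3T3-derived Gli1-Luc reporter cells plated 4 h, dosed with compound, then stimulated with conditioned medium for 24 h at 37 C. Firefly luciferase luminescence read after 30 min with detection reagent at room temperature.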

[13] = target: Estrogen receptor beta (Homo sapiens) (UniProt Q92731); assay: qHTS assay to identify small molecule agonists of the estrogen receptor beta (ER-beta) signaling pathway (AID 1259377; active means well fitted activation curve with a large enough effect in the signal ratio in the repeat runs, not every such curve was filed as active; the % refers to the signal ratio)
In short: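 A UAS-controlled beta-lactamase reporter in ER-beta-UAS-bla HEK293T cells reports receptor activation. Compounds act for 16 hr at 37C in 2% charcoal-stripped serum, and a FRET substrate is read by fluorescence after 2 hours.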

[14] = target: Estrogen receptor beta (Homo sapiens) (UniProt Q92731); assay: qHTS assay to identify small molecule antagonists of the estrogen receptor beta (ER-beta) signaling pathway (AID 1259378; active means well fitted inhibition curve with a large enough effect in the signal ratio in the repeat runs, not every such curve was filed as active; the % refers to the signal ratio)
In short: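 Antagonist mode: compounds added to beta-lactamase reporter HEK293T ER-beta-UAS cells stimulated with E2 (1nM final), 16 hr at 37C. LiveBLAzer B/G FRET substrate, 2 hours room temperature, fluorescence read-out.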

[15] = qHTS assay to identify small molecule agonists of the estrogen receptor beta (ER-beta) signaling pathway - cell viability counter screen (AID 1259380); further: nearly all actives have a fitted effect of over 30% in size
In short: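 ER-beta-UAS-bla HEK293T cells in medium with 2% charcoal-stripped FBS, pre-incubated 6 hr, then treated 16 hr at 37C. Cytotoxicity read in the same wells by CellTiter-Glo luminescence after 30 min at room temperature.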

[16] = qHTS assay to identify small molecule agonists of the androgen receptor (AR) signaling pathway in the presence of an antagonist - cell viability counter screen (AID 1259379);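 further: MDA-kb2 human breast cancer cells carrying an MMTV luciferase reporter; series mostly up to about 92 µM; nearly all actives have a fitted effect of over 25% in size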
In short: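 MDA-kb2 cells (MMTV-luciferase, AR/GR), 3,000/well, 5 h attachment, then 3.0 µM nilutamide (final) and compounds at 15 concentrations. Viability by CellTiter-Fluor fluorescence after 16 h at 37 °C, 0% CO2, in the reporter wells.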

[17] = target: Estrogen receptor (Homo sapiens) (UniProt P03372); assay: qHTS assay to identify small molecule antagonists of the estrogen receptor alpha (ER-alpha) signaling pathway using the BG1 cell line in the presence of 0.1 nM 17-beta-estradiol (AID 1259244); further: nearly all actives have a fitted effect of over 50% in size
In short: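 VM7Luc4E2 cells (endogenous full-length ER-alpha, 4×ERE-luciferase), kept 5 days in phenol red-free, charcoal-stripped FBS medium; 4,000 cells/well. Compounds added with 0.1 nM (final) 17beta-estradiol, 22 hr at 37C; luminescence read with ONE-Glo after 30 min.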

[18] = target: Estrogen receptor (Homo sapiens) (UniProt P03372); assay: qHTS assay to identify small molecule agonists of the estrogen receptor alpha (ER-alpha) signaling pathway in the presence of an antagonist (AID 1259383; calls by dose curve; further: top concentration of the series differs between compounds; nearly all actives have a fitted effect of over 15% in size)
In short: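 VM7Luc4E2 cells express endogenous full-length ER-alpha with an ERE-luciferase reporter and were hormone-deprived for 5 days. Compounds at 15 concentrations were added with 10.0nM ICI-182,780 for 22hr at 37C. Luminescence was read with ONE-Glo.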

Thyrotropin receptor (Homo sapiens), sequence (P16473 whole entry, looked up): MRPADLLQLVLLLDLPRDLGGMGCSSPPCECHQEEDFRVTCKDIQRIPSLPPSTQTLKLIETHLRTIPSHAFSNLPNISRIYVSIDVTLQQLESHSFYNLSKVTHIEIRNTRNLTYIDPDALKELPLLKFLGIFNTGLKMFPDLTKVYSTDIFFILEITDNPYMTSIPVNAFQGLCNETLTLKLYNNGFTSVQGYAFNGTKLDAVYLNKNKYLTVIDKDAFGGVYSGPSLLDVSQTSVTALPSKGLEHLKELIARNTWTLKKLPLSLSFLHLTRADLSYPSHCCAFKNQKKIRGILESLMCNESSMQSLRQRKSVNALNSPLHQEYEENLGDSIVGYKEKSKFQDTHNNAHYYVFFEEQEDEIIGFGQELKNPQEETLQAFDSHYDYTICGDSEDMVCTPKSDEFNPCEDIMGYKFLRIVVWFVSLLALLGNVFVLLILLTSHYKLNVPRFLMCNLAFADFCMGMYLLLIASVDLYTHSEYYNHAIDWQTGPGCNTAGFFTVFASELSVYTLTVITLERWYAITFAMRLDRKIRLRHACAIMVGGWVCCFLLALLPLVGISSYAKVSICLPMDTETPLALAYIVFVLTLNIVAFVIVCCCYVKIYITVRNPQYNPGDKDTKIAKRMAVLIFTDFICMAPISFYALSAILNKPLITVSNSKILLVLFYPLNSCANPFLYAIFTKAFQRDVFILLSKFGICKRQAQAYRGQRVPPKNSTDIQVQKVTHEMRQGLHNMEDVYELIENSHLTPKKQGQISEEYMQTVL
Estrogen receptor beta (Homo sapiens), sequence (Q92731 whole entry, looked up): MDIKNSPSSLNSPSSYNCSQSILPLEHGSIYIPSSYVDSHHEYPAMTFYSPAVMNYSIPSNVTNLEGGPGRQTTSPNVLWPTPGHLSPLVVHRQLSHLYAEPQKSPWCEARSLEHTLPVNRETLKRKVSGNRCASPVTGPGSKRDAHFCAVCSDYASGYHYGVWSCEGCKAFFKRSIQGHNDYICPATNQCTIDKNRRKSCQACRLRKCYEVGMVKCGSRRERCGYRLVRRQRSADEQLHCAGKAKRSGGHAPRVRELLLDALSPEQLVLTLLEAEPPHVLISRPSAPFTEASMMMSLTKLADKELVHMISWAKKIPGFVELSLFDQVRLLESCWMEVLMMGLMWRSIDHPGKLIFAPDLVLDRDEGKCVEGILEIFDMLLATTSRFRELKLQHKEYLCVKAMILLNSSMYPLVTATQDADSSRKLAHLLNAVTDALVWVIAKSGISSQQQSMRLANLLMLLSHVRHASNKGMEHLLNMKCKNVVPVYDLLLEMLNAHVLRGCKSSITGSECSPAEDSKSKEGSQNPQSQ
Estrogen receptor (Homo sapiens), sequence (P03372 whole entry, looked up): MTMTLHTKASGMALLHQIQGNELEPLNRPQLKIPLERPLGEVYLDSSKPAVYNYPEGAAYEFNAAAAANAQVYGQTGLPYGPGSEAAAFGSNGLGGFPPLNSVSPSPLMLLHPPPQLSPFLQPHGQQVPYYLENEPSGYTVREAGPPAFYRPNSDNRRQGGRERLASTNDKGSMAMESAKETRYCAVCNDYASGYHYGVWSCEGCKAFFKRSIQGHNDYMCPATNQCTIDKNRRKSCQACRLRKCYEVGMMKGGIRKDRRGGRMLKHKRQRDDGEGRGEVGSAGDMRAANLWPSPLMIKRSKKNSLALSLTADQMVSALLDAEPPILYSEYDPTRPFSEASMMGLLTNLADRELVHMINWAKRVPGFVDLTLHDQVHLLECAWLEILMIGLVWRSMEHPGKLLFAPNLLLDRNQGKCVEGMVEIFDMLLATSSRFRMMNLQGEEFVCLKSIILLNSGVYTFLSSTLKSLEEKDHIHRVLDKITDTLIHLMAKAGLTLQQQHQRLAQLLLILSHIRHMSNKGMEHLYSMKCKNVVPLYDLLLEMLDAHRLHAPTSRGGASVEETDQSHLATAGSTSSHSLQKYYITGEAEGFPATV

Row | SMILES | Potency [1] | Potency [2] | Potency [3] | Potency [4] | Potency [5] | Potency [6] | Potency [7] | Potency [8] | Potency [9] | Potency [10] | Potency [11] | Potency [12] | Potency [13] | Potency [14] | Potency [15] | Potency [16] | Potency [17] | Potency [18]
1 | COc1ccc(/C=C/C(=O)c2ccc(OC)cc2OC)cc1 | inactive | inactive | inactive | inactive | inactive | inactive | inactive | inactive | inactive | inactive | – | – | – | – | – | – | – | –
2 | CC(=O)N[C@@H](Cc1ccc(O)cc1)C(=O)O | inactive | inactive | inactive | inactive | inactive | inactive | inactive | inactive | inactive | inactive | inactive | inactive | inactive | inactive | inactive | – | – | –
3 | CCCCCCCC(=O)Oc1c(Br)cc(C#N)cc1Br | inactive | inactive | – | – | inactive | inactive | – | – | inactive | inactive | inactive | 27.2 µM (active) | – | – | – | inactive | – | –
4 | C1CCCCC1 | inactive | inactive | – | – | inactive | inactive | inactive | inactive | inactive | inactive | inactive | inactive | – | inactive | inactive | inactive | – | –
5 | CNc1c2c(nn1C)CCCC2 | – | inactive | inactive | inactive | inactive | inactive | inactive | inactive | inactive | inactive | inactive | inactive | – | inactive | inactive | inactive | inactive | –
6 | Nc1nc(-c2ccc([N+](=O)[O-])cc2)cs1 | inactive | inactive | – | inactive | inactive | inactive | – | inactive | inactive | inactive | 12.3 µM (active) | – | inactive | inactive | – | – | – | –
7 | CC1CCCO1 (configuration not stated) | inactive | inactive | – | inactive | – | inactive | inactive | inactive | – | – | inactive | inactive | inactive | inactive | inactive | inactive | – | –
8 | COc1ccc2nc(S(=O)Cc3ncc(C)c(OC)c3C)[nH]c2c1 (configuration not stated) | – | inactive | inactive | inactive | inactive | inactive | inactive | inactive | inactive | inactive | inactive | – | – | – | inactive | inactive | inactive | inactive
9 | CC(C)COC(=O)c1ccc(O)cc1 | inactive | inactive | – | inactive | inactive | inactive | – | inactive | – | – | – | inactive | – | – | inactive | inactive | – | –
10 | O=C(NC(Cc1cc(=O)[nH]c2ccccc12)C(=O)O)c1ccc(Cl)cc1 (configuration not stated) | – | inactive | inactive | inactive | inactive | inactive | inactive | inactive | inactive | inactive | inactive | inactive | – | – | – | inactive | inactive | inactive

From PubChem BioAssay (Tox21)
